Sampled rows, rich in hits. Any-hit rate of the full collection: about 3.7%.
FH mod: Identification of activators of human fumarate hydratase by quantitative high-throughput screening; Fumarate hydratase, mitochondrial (Homo sapiens), P07954; FH coupled MDH/diaphorase resazurin fluorescence, 15 min; Potency, µM (titrated, usually from 79.9 µM), for the others: at the highest dose activity change, negative = inhibition, hits mostly inhibitors; 54,000 tested, 0.22% active; AID 1347055, 2019; also: potency is read from the fitted curve at half-maximal effect; % is scaled to controls: 0 for no effect and ±100 for the full control effect; the screen sought activators but most active calls are inhibition curves; nearly all actives have a fitted effect of over 45% in size
GALK inhibitor: inhibitors of human galactokinase (GALK) | P51570 | recombinant GALK, Kinase-Glo ATP luminescence, 1 h | Potency, µM (series often up to 57.5 µM), for inactives: at the highest dose activity, negative = inhibition, hits mostly inhibitors | 44,000 tested, under 10 active;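 also: plate controls were full GALK reaction for no effect and reaction lacking GALK for full effect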
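Luminescent ATP-depletion readout (Kinase-Glo Plus) after 1 h room-temperature incubation of human GALK (5 nM) with galactose 100 µM and ATP 35 µM, pH 8.0 HEPES/Mg2+ buffer; compounds tested in qHTS format.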
NTMT1 inh: NTMT1 methyltransferase inhibition. 59,000 tested, 2.5% active. NTMT1 MTase-Glo SAH luminescence, purified enzyme. AID 1645870. Potency, µM (doses to about 114 µM), without a hit: at the highest dose activity change, negative = inhibition, actives largely listed as inhibitors;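 also: potency is read from the fitted curve at half-maximal effect; plate controls were DMSO vehicle for no effect and no enzyme for full effect; nearly all actives have a fitted effect of over 65% in size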
Target sequence (Q9BV86 whole entry, looked up): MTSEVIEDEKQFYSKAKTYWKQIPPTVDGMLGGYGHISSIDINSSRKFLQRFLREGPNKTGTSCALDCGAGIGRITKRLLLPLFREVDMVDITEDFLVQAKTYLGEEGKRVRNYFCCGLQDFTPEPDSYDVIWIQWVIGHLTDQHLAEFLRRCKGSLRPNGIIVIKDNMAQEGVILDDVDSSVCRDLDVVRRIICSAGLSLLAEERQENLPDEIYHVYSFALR
DRV1 agonist: activates human resolvin D1 receptor GPR32; CHO-K1 GPR32 beta-arrestin PathHunter luminescence, 90 min; zero percent set by DMSO-only wells; AID 1346428; activation, % at 76.9 µM; O75388; 48,000 tested, 2.5% active;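 active = activation of at least 60% and not above a set upper limit, about 1 call in 100 departs from these limits; inconclusive = activation of 40% to 60%, or above that upper limit; inactive = activation under 40%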; also: 0% is about no effect
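Agonism was scored as beta-arrestin recruitment to ProLink-fused GPR32 in stably transfected CHO-K1 cells, giving a chemiluminescent beta-Gal signal; compounds were incubated 90 min at 37 °C.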
PTAP-TSG101 blk: TSG101-PTAP interaction inhibition, HIV-1 budding; Q99816; AID 1347069; Fluorescence polarization, FITC-PTAP peptide/Tsg101, 20 min; Potency, µM (doses to about 115 µM), actives largely listed as inhibitors; 44,000 tested, under 10 active; also: potency is read from the fitted curve at half-maximal effect; 0% is about no effect
Target sequence (Q99816 whole entry, looked up): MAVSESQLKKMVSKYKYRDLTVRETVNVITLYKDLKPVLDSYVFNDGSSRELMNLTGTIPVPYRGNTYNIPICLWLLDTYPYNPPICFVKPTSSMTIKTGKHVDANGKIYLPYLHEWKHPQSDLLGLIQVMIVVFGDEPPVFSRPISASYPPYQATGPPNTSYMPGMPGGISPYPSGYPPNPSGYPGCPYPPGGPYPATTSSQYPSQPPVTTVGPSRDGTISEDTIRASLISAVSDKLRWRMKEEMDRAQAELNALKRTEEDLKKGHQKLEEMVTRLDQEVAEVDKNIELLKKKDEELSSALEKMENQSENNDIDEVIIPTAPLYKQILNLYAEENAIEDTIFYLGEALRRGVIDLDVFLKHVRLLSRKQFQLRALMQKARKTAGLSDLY
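Steps: Tsg101 binding domain (10 uM final) in HEPES pH 7.5/NaCl/Tween 20/EDTA/TCEP; add compound; add FITC-PTAP peptide (50 nM final); incubate 20 min r.t.; read polarization.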
B2AR arrestin ag: ADRB2 beta-arrestin recruitment | 44,000 tested, under 10 active | HTLA Tango cells, beta-arrestin recruitment, luciferase luminescence, 18 h | Potency, µM (series often up to 46.1 µM), hits mostly activators | P07550;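 also: potency is read from the fitted curve at half-maximal effect; 0% = DMSO and full agonism = EC100 isoproterenol or metaproterenol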
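Luminescence read-out: arrestin recruitment to recombinant beta2-AR releases tTA, inducing luciferase. Cells exposed 18 hr at 37 degrees C to up to 46 microM compound; %Activity from corrected signal, concentration-response curves classified by r2, magnitude and efficacy.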
Starred values were filed as active, the others as inactive; ! = repeats disagree; [ ] = another dose, or the depositor's remark. Unless noted, calls follow the shape of the dose curve; as a rule, active = well fitted curve in the direction sought with a large enough effect; inconclusive = small, poorly fitted or top-dose-only effect, or another doubt; inactive = no such curve, though single readings can be large; an effect the other way counts as inactive or inconclusive.

CC(C)(O)[C@H]1CC[C@@](C)([C@H]2[C@@H](O)C[C@@]3(C)[C@@H]4C[C@H](O[C@@H]5O[C@H](CO)[C@@H](O)[C@H](O)[C@H]5O)[C@H]5C(C)(C)[C@@H](O[C@@H]6OC[C@@H](O)[C@H](O)[C@H]6O)CC[C@@]56C[C@@]46CC[C@]23C)O1 was read as NTMT1 inh -15%.
For Cc1nn2c(=O)cc(COC(=O)c3ccc(NC(=O)COc4ccccc4F)cc3)nc2s1 the results were FH mod -19%, GALK inhibitor 5%, NTMT1 inh inconclusive, DRV1 agonist 62*, PTAP-TSG101 blk inactive and B2AR arrestin ag inactive.
`CC(NC(=O)CSc1nc(-c2cccc(Cl)c2)nc2cc(=O)[nH]n12)c1nc2ccccc2n1C` (centres undefined) gave GALK inhibitor -3%, DRV1 agonist 69*, PTAP-TSG101 blk inactive and B2AR arrestin ag inactive.
`Cc1ccc([S+](=O)([O-])n2cc(Cc3ccc(-c4ccccc4)cc3)c3ccccc32)cc1` gave NTMT1 inh 13%.
Screening CCOc1ccc(NS(=O)(=O)c2ccc(NC(=O)N3CCCC3)cc2)cc1 returned FH mod 11%, GALK inhibitor 0%, NTMT1 inh 14%, DRV1 agonist 65*, PTAP-TSG101 blk inactive and B2AR arrestin ag inactive.
`Clc1nc(CN2CCOCC2)nc2sc3c(c12)CCCC3` gave NTMT1 inh -3%.
Screening COc1ccc(N2CCN(C(=O)c3cn(CC(C)C)c(=O)c4c3c3ccccc3n4C)CC2)cc1 returned FH mod 32µM*, GALK inhibitor -1%, NTMT1 inh -9%, DRV1 agonist -28, PTAP-TSG101 blk inactive and B2AR arrestin ag inactive.
For CCOc1ccc(NC(=O)Nc2cc3c(cc2N2CCCCC2)n(C)c(=O)n3C)cc1 the results were FH mod -15%, GALK inhibitor 2%, NTMT1 inh inconclusive, DRV1 agonist 107*, PTAP-TSG101 blk inactive and B2AR arrestin ag inactive.
Fc1cnc(-c2ccccc2C(F)F)nc1NCc1ccc(-n2ccnn2)cc1 was read as NTMT1 inh -9%.
O=C(CSc1nc(-c2ccc(F)cc2)nc2c1Cc1ccccc1O2)Nc1cccc(C(=O)O)c1 was read as FH mod -17%, GALK inhibitor 1%, NTMT1 inh 6.3µM*, DRV1 agonist 0, PTAP-TSG101 blk inactive and B2AR arrestin ag inactive.
Screening COC(=O)C(CC1(O)c2ccccc2N2C(=O)C(C)(C)N(O)C21)n1cnc2ccccc2c1=O (centres undefined) returned FH mod -1%[53.3 µM] and NTMT1 inh 12%[29.8 µM].
For Cc1ccc(CNC(=O)c2cc3c(s2)-c2ccc(Cl)cc2SC3)cc1 the results were FH mod -9%, GALK inhibitor -1%, NTMT1 inh 4%, DRV1 agonist 106*, PTAP-TSG101 blk inactive and B2AR arrestin ag inactive.
For Cc1nn(-c2ccc(F)cc2)c(-n2cccc2)c1C(=O)NCCCN1CCN(c2ccccc2F)CC1 the results were FH mod -9%, GALK inhibitor 2%, NTMT1 inh 8%, DRV1 agonist 110*, PTAP-TSG101 blk inactive and B2AR arrestin ag inactive.
CCOC(=O)c1cnn(-c2ccc(C(=O)Nc3ccc(C(C)=O)cc3)cc2)c1N was read as FH mod inconclusive, GALK inhibitor 0%, NTMT1 inh 5%, DRV1 agonist 0, PTAP-TSG101 blk inactive and B2AR arrestin ag inactive.
`COc1ccc(-c2cc(=O)c3c(O)cc(O)cc3o2)cc1O` gave FH mod 24µM* and NTMT1 inh inconclusive.
CCCCCCCCCCCCCCCCCC(=O)O was read as FH mod -5%[53.3 µM], NTMT1 inh 11%[57.5 µM] and DRV1 agonist -3.
`CCO[C@@H]1OC(=O)C[C@@H]1NC(=O)[C@@H]1CCCN2C(=O)CC[C@H](NC(=O)c3nccc4ccccc34)C(=O)N12` gave NTMT1 inh 11%.
For CC1COC(Nc2ccc3ncnc(Nc4ccc(OCc5nccs5)c(Cl)c4)c3c2)=N1 (centres undefined) the results were FH mod 0% and NTMT1 inh -21%[57.5 µM].
`CCNCCS(=O)(=O)NC[C@@]1(c2ccccc2)SC(NC(=O)C(C)(C)C)=NN1C(=O)C(C)(C)C` gave NTMT1 inh 9%.
`Cc1ccc(NS(=O)(=O)c2ccc(-n3cccn3)cc2)cc1Cl` gave FH mod -9%, GALK inhibitor 1%, NTMT1 inh 1%, DRV1 agonist 73*, PTAP-TSG101 blk inactive and B2AR arrestin ag inactive.
`Cc1ccc(CN2C(=O)N(c3ccc(F)cc3)C(=O)C2CC(=O)Nc2ccc(Cl)cc2)cc1` (centres undefined) gave FH mod -16%, GALK inhibitor 6%, NTMT1 inh 5%, DRV1 agonist 4, PTAP-TSG101 blk inactive and B2AR arrestin ag inactive.
`CCN1/C(=C/C=C/c2sc3ccccc3[n+]2CC)Sc2ccccc21` gave FH mod 1%[20.6 µM], NTMT1 inh 18µM* and DRV1 agonist -40.
For COc1cc(/C=C/C(=O)OC2[C@H](O)CC(O)(C(=O)O)C[C@H]2O)ccc1O (some centres undefined) the results were FH mod 5%[53.3 µM] and NTMT1 inh -4%[29.8 µM].
CC(=O)Nc1ccc(S(=O)(=O)NCC2CCC(C(=O)NCc3ccccc3)CC2)cc1 (centres undefined) was read as FH mod 13%, GALK inhibitor -1%, NTMT1 inh 11%, DRV1 agonist 99*, PTAP-TSG101 blk inactive and B2AR arrestin ag inactive.
Screening CCCCN(C)C(=O)Cn1nc(-c2ccc(F)cc2)ccc1=O returned NTMT1 inh 10%[57.5 µM].
Cc1cc(C)c2c(c1)[C@@H](N(Cc1cc(C(F)(F)F)cc(C(F)(F)F)c1)c1nnn(C)n1)CCCN2CC1CCC(C(=O)O)CC1 (some centres undefined) was read as NTMT1 inh 5%.
For N#C/C(=C\c1ccc(O)c(O)c1)C(=O)NCCCNC(=O)/C(C#N)=C/c1ccc(O)c(O)c1 the results were FH mod inconclusive, NTMT1 inh 1.3µM* and DRV1 agonist -32.
For O=C1Nc2ccc(C(=O)c3ccco3)cc2/C1=C/c1cc(Cl)c(O)c(Cl)c1 the results were NTMT1 inh 4µM*.
`NS(=O)(=O)c1ccc(Cc2c(-c3cccc(-c4ccccc4)c3)nn(-c3nc(C(=O)O)cs3)c2CC2CC2)cc1` gave NTMT1 inh 45µM*.

From PubChem BioAssay
